# Screening data (PubChem)
# Beta cell apopt = blocks beta cell apoptosis; actives 0.8% (n = 300,000); INS-1E cytokine-induced death, ATP luminescence, 48 h; percent of positive-control rescue, neutral wells zero; protection from apoptosis, % (test concentration not listed);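 active = Every replicate reaches about 75%, or at least half do and their mean reaches it too, limit read from the data; inconclusive = At least half of replicates reach the limit but their mean does not; inactive = Under half of replicates reach the limit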;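 note: 0% = cytokine-treated negative control wells and 100% = positive control rescue; higher means more ATP so stronger rescue from cytokine killing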
# Calb FLC = C. albicans growth modulation with fluconazole; growth inhibition, % (test concentration not listed); C. albicans CaCi-2 (fluconazole-resistant clinical isolate) + fluconazole, Alamar Blue growth, 48 h; actives 0.57% (n = 300,000); AID 1979;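 active = growth inhibition above about 58% in most replicates, limit read from the data, passing the limit was not always enough; inconclusive = exactly half the replicates above a set limit; inactive = most replicates below a set limit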;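 note: all wells also contain fluconazole at 8 µg/ml as a sub-toxic cotreatment; 0% = median of DMSO wells and 100% = median of geldanamycin control wells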
# Shn3 inh set2 = Schnurri-3 reporter inhibition in Clone20 osteoblasts | Clone20 osteoblast Shn3 3'UTR firefly luciferase, 24 h | inhibition, % at 12.5 µM | actives 0.52% (n = 360,000) | AID 588674;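 active = mean inhibition of at least 75% with every replicate also reaching 75%; inconclusive = mean inhibition at least 75% but some replicate below; inactive = mean inhibition below 75%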;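 note: 0% = median of neutral control wells and 100% = pilot-screen positive control compound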
# Jurkat NFkB inh = lowers PMA/ionomycin-induced NF-kB signal in Jurkat cells. PMA/ionomycin-induced NF-kB luciferase reporter, luminescence. inhibition, % at 4 µM. actives 0.53% (n = 330,000). AID 435003; in the data active = inhibition above about 50%
# 697 NFkB inh = lowers PMA/ionomycin-induced NF-kB signal in 697 B cells. 697 B-cell NF-kB luciferase reporter, 16 h. actives 0.33% (n = 330,000). inhibition, % at 4 µM; in the data active = inhibition above about 35%
# 697 NFkB conf = lowers PMA/ionomycin-induced NF-kB signal in 697 B cells | shares compounds with 697 NFkB inh | inhibition, % at 4 µM | actives 35% (n = 2,000) | 697 B-cell NF-kB luciferase, 16 h; in the data active = inhibition mostly above about 28%, no sharp cut-off; inactive = mostly below about 22%
# * = called active by the depositor; i = inactive; u = inconclusive; x = no result given. Hits are enriched below; roughly 2% of the tested compounds scored in any of these assays.
SMILES,Beta cell apopt,Calb FLC,Shn3 inh set2,Jurkat NFkB inh,697 NFkB inh,697 NFkB conf
Cc1[nH]c2ccccc2c1/C=N/Nc1nc(Nc2ccc(F)cc2)nc(N2CCOCC2)n1,4.1,-12.2,4.4,31.5,48.4*,59.6*
Cn1c(N)c(C(=O)CSc2nnc(C3CC3)n2Cc2ccccc2)c(=O)[nH]c1=O,x,x,2.8,-6.0,15.8,x
O=C(Nc1nc2nc(-c3ccccc3)cc(-c3ccccc3)n2n1)c1ccco1,4.7,-0.7,x,7.7,46.8*,30.4*
COc1cccc2sc3cc(C#CC4(O)CCCCC4)ccc3c(=O)c12,9.2,x,-98.2,-10.7,-136.0,x
CCC1N=C(SC)NC(C)=C1C(=O)c1ccccc1 (stereo unspecified),-10.4,-8.0,4.1,1.2,-0.5,x
C=C1C(=O)O[C@H]2[C@H]1[C@H](OC(=O)/C(C)=C\C)C[C@]1(CO1)[C@@H]1[C@H](OC(C)=O)C=C(C)[C@]21O,x,x,-22.3,x,x,x
O=C(O)COc1ccc(-c2nccc(-c3ccccn3)n2)cc1,-0.6,-8.2,20.9,6.0,51.6*,56.5*
CCN(CC)C(=O)N1c2ccccc2C=Cc2ccccc21,-8.1,-2.6,2.6,-72.3,i,i
CC1(C(=O)NS(=O)(=O)c2cccc(Cl)c2)CCN1C(=O)C1CCCCC1 (stereo unspecified),x,x,-13.6,x,x,x
CSc1ccc(-c2nc(CSCC(=O)NC3CC3)c(C)o2)cc1,-9.8,4.1,11.5,-1.8,89.6*,48.9*
CCC(C)C(=O)Nc1ccc(S(=O)(=O)N2CCCC2)cc1 (stereo unspecified),-24.6,-1.2,8.9,-5.0,6.0,x
Cc1ncc(S(=O)(=O)c2ccc(Cl)cc2)c(-c2ccccc2)n1,2.4,u,-16.5,2.8,39.7*,7.8
Cc1cccc(NC(=O)COc2ccc3c(c2)CCC3)n1,x,x,-64.6,-42.4,-3.2,x
CCOc1ccccc1CNC(=O)c1cc2oc3ccccc3c2n1C,7.5,-8.9,-0.2,-32.6,-359.0,-162.8
CCOc1cc(C=NNC(=O)N(c2ccccc2)c2ccccc2)ccc1O,x,x,-10.9,x,x,x
COc1ccc(-c2ccc(N(C)C)cc2)cc1[C@H]1[C@H]2C=CC[C@@H](C)[C@@H]2C(=O)N1Cc1ccccc1,1.7,-5.5,27.2,8.8,51.0*,36.2*
O=C(c1ccccc1)c1ccc(O)cc1O,-4.4,10.1,-15.3,-8.3,2.4,x
O=C(O)CCC1C(=O)NC(=O)CC1c1ccccc1 (stereo unspecified),x,x,-9.8,x,x,x
CCCCC(CC)CO (stereo unspecified),x,x,13.1,2.5,9.3,x
Fc1ccc(Nc2nc(N3CCOCC3)nc(N3CCOCC3)n2)cc1,-5.9,8.6,5.0,-15.2,-6.5,x
COc1ccccc1C(=O)Nc1ccc2c(c1)CCCN2C(=O)c1ccccc1,64.6,-1.6,-5.1,-1.7,-2.7,x
COc1ccc(C(=O)Oc2ccc(F)cc2C(=O)/C=C/c2ccc(OC)c(OC)c2)cc1,2.2,4.9,15.7,5.2,-7.1,x
COc1cc(NC(=O)CCN2CCN(C/C=C/c3ccccc3)CC2)cc(OC)c1,-5.1,-4.7,8.0,3.4,-4.2,x
COC(=O)c1ccc(COc2cc(O)c3c(c2)OC(C)(C)CC3=O)cc1,4.9,8.6,4.7,-1.2,-25.7,x
COc1ccc(CCN2C(=O)C3C4C=CC(C5CC45)C3C2=O)cc1OC (stereo unspecified),0.6,-13.3,12.7,-1.2,1.2,x
SMILES,Beta cell apopt,Calb FLC,Shn3 inh set2,Jurkat NFkB inh,697 NFkB inh,697 NFkB conf
COc1ccc(-n2c(-c3ccccc3)c[n+]3c2CCC3)cc1,46.4,1.8,33.8,48.3,17.5,x
C#CCN(Cc1ccccc1)S(=O)(=O)C=C,-13.3,x,x,6.9,35.7*,30.5*
CCN(CC)c1ccc2cc(-c3nc4ccccc4[nH]3)c(=O)oc2c1,u,32.9,49.3,-149.4,-303.4,-374.5
COc1ccc(/C=C/c2ccccc2)cc1[C@H]1[C@H]2C=CC[C@@H](C)[C@@H]2C(=O)N1Cc1ccccc1,15.8,-2.4,35.8,19.9,64.8*,32.5*
Cc1cccc(-c2noc(CCCC(=O)NC3CCCCC3)n2)c1,2.2,4.1,-7.8,18.3,9.6,x
COc1cccc2oc3ccc(C#Cc4ccccn4)cc3c(=O)c12,34.7,-4.2,-98.4,-138.1,-133.9,x
